Data on 48 molecules can be found in PubChem BioAssay AID1794844 (National Center for Advancing Translational Sciences (NCATS), 2023).

In all, about 2,800 compounds went through this assay and fewer than 10 were called active. Another 7% or so got no clear call; they are omitted. The list is a sample of the results. Unmarked numbers belong to inactive results. Calls follow the shape of the dose curve; as a rule, active = well fitted inhibition curve with a large enough effect; inconclusive = small, poorly fitted or top-dose-only effect; inactive = no such curve, though single readings can be large or run the other way.
Potency is read from the fitted curve at half-maximal effect.

For the test, the target named is Metallo-beta-lactamase type 2 (Klebsiella pneumoniae) (UniProt C7C422). The test can be described thus: qHTS to identify inhibitors of the New Delhi Metallo-beta-lactamase (NDM): Nitrocefin screen against the machine-based learning selections. As to activity, negative = inhibition: % of control where 0% means no effect. Conditions: NDM-1 enzyme, nitrocefin hydrolysis, absorbance 485 nm; series mostly up to 38.4 µM; activity, negative = inhibition: at the top concentration. An excerpt: Assay Submitter (PI): James Inglese Ph.D., Patricia Dranchak Ph.D., Mahesh Aitha Ph.D. Assay Development and Screening Technology Laboratory (ADST) National Center for Advancing Translational Sciences (NCATS), Rockville, MD National Institute of Health (NIH), Bethesda, Maryland The metallo-beta-lactamases (MBL) are a main antibiotic resistance mechanism evolved by bacteria. There is an urgent clinical need for MBL inhibitors to mitigate this growing threat. To support a machine-based learning study, qHTS has been used to experimentally test inhibitors identified by prediction tools.
Chain of Metallo-beta-lactamase type 2 (Klebsiella pneumoniae) (C7C422 whole entry, looked up): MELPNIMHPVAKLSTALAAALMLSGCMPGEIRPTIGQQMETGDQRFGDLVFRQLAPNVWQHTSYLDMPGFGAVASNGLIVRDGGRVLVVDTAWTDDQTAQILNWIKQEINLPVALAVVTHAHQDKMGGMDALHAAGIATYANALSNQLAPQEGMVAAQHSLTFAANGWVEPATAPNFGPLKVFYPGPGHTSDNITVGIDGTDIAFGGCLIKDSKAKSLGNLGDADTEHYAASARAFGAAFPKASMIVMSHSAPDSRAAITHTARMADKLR
PROTOCOL TABLE (as described by Inglese et al., 2007) SEQUENCE No. (e.g., 1, 2, 3, etc.); […] (e.g., enzyme, Incubation, Reagent, etc.); VALUE; DESCRIPTION Primary Screen 1; NDM-1; 4 uL of 3 nM enzyme [2 nM final] in 50 mM HEPES (pH 7.0), 1 uM […], 0.01% Tween20; Use BioRaptr to dispense into two sets of Aurora black, clear bottom high base 1536-well plates 2; Compounds; 23 nL; Use Pin Tool (Wako) to transfer DMSO control and library compounds in DMSO 3; Incubate; >30 min 4a; Reagent; 2 uL of 50 uM nitrocefin [16.7 uM final] to one set of assay plates 4b; Reagent; 2 uL of 150 uM meropenem [50 uM final] to second set of assay plates 5a; Incubate; 15 min 5b; Incubate; 30 min 6a; Detector; Absorbance at 485 nm (bandwidth = 5 nm, 25 flashes/well) on Tecan Infinity 6b; Detector; Absorbance at 300 nm (bandwidth = 5 nm, 25 flashes/well) on Tecan Infinity NOTES (numbers refer to sequence above) 1; Column 1 of each plate received assay buffer without enzyme and columns 2-48 received enzyme for a final assay concentration of 2 nM. 2; Control plate contained DMSO in columns 1, 2, 3, and 4. 3; Compound interaction with enzyme. 4; Nitrocefin and meropenem substrates were prepared in the same assay buffer as step 1 for a final assay concentration of 16.7 uM and 50 uM, respectively, and added to all wells across respective sets of assay plates. 5; Default reader settings were applied for absorbance read at 485 nm (nitrocefin) or 300 nm (meropenem), bandwidth = 5 nm, 25 flashes/well. References: Inglese J, Shamu CE, Guy RK. 2007. Reporting data from high-throughput screening of small-molecule libraries. Nat Chem Biol. doi:10.1038/nchembio0807-438 Yasgar A, Shinn P, Jadhav A, Auld D, Michael S, Zheng W, Austin CP, Inglese J, Simeonov A. 2008. Compound Management for Quantitative High-Throughput Screening. J Lab Autom 13:79 - 89. doi:10.1016/j.jala.2007.12.004
In general terms: Quantitative high-throughput screening tests each substance at several concentrations.
On to `OC(c1cccc(C(F)(F)F)c1)c1nc(Nc2ccc(F)cc2)n[nH]1` (stereo not drawn), for which the “activity, negative = inhibition” value is 3.6% [at 57.5 µM].

Turning to `O=C1CO[C@H]2CN(c3nccc(C(F)(F)F)n3)C[C@H]2N1Cc1ccc(F)cc1`, the “activity, negative = inhibition” value is 1.03% [at 57.5 µM].

For `Nc1ccc(-c2ccc(OCCn3ccnc3)cc2)cn1`, the “activity, negative = inhibition” value is -4.87%.

Turning to `O=c1[nH]nc(CNCC2(O)CCCNC2)c2ccccc12` (stereo not drawn), the “activity, negative = inhibition” value was -13.4%.

On to `CCn1cnnc1CC1CCN(C(=O)NC)C1` (stereo not drawn), for which the “activity, negative = inhibition” value is 9.39%.

In the case of `Cc1ccc2c(n1)N(C)[C@H](CO)CCN(Cc1cccnc1)C2`, the “activity, negative = inhibition” value was 4.8% [at 57.5 µM].

On to `Cc1cccc(Cl)c1NC(=O)N1CCC2(CC1)C(C(=O)O)CC(=O)N2C` (stereo not drawn), for which the “activity, negative = inhibition” value is 6.76%.

Take `O=C(O)[C@]12CCCN[C@@H]1CCN(Cc1cnc(-c3ccccn3)nc1)C2`: the “activity, negative = inhibition” value is 3.6%.

For `COc1ccccc1C(O)c1nc(Nc2ccc(C(C)C)cc2)n[nH]1` (stereo not drawn), the “activity, negative = inhibition” value was 7.45% [at 57.5 µM].

`Cc1ccc2nc(C3CCCN(Cc4ccccc4)C3)[nH]c(=O)c2c1` (stereo not drawn): the “activity, negative = inhibition” value is 0.6% [at 57.5 µM].

Regarding `c1cncc(-c2cnc([C@@H]3COCCN3Cc3ncc[nH]3)[nH]2)c1`, the “activity, negative = inhibition” value was -25.1% [at 57.5 µM].

Consider `N[C@@H](Cc1cnc[nH]1)C(=O)NCc1cccnc1Oc1ccc(F)cc1F`, for which the “activity, negative = inhibition” value was -1.51%.

On to `COC(=O)c1ccc2nc(C[C@@H]3C[C@@H](C(C)C)[C@H](CN(C)C)C=C3C)[nH]c2c1`, for which the “activity, negative = inhibition” value was -8.3% [at 57.5 µM].

In the case of `Cc1nc(CCC(=O)N2CCC(Cc3ccc(C(=O)O)cc3)C2)n[nH]1` (stereo not drawn), the “activity, negative = inhibition” value was 10.3%.

For `CN1CCOc2c(C(=O)NCCC(N)=O)cc(-c3ccccc3O)cc21`, the “activity, negative = inhibition” value is -0.0482% [at 57.5 µM].

In the case of `COCC(=O)N[C@H]1CO[C@H]2[C@@H]1OC[C@@H]2Nc1nccc(-c2cccc(C#N)c2)n1`, the “activity, negative = inhibition” value was 4.59% [at 57.5 µM].

Take `N#Cc1cccc(CN2CCOC[C@H]2c2ncc(-c3ccc(C(F)(F)F)cc3)[nH]2)c1`: the “activity, negative = inhibition” value was 3.87% [at 57.5 µM].

As for `CCOCCn1nc(C)cc1C(=O)N1C[C@@H](C)[C@](O)(C2CC2)C1`, the “activity, negative = inhibition” value was -0.533%.

Take `Cc1noc2c(N3CCOCC3)cc(-c3cccnc3)nc12`: the “activity, negative = inhibition” value is 5.33% [at 57.5 µM].

In the case of `O=c1c2nc(NCc3cccs3)ccc2ncn1Cc1ccccc1`, the “activity, negative = inhibition” value was 0.467% [at 57.5 µM].

For `Cc1nc2c(C(=O)N3CCC(c4cc(CC(=O)O)[nH]n4)CC3)cccc2[nH]1`, the Potency was 8.42 µM (active).

Regarding `CCCNC(=O)NC[C@H]1O[C@@H]2C[C@@H](CC(=O)N3CCC(F)(F)C3)O[C@@H]2[C@@H]1O`, the “activity, negative = inhibition” value was 3.53% [at 57.5 µM].

As to `CCN1CCN(C2(C(=O)NCCc3ccccc3)Cc3ccccc3C2)CC1`, the “activity, negative = inhibition” value is -0.956%.

`O=c1ncn(Cc2ccccc2)c2ccc(-c3ccc(O)c(F)c3)nc12`: the “activity, negative = inhibition” value was 4.77% [at 57.5 µM].

Consider `COCCCNC(=O)N1CC(c2nc(CCOCC3CCOCC3)no2)C1`, for which the “activity, negative = inhibition” value was 1.08%.

As for `COC[C@H]1CCCN1C(=O)[C@@H](C)C1CC[C@@]2(C)CC[C@H](NC(=O)CC(C)(C)C)[C@@H](C)[C@@H]2[C@H]1O` (stereo partly drawn), the “activity, negative = inhibition” value is -2.54%.

As for `CN1CCCC1c1nc(C2CN(C(=O)c3ccsc3)C2)no1` (stereo not drawn), the “activity, negative = inhibition” value is -1.68%.

For `COc1ccc(OC)c(CNC(=O)Cc2cccn2-c2ccc(C)cc2)c1`, the “activity, negative = inhibition” value is -4.62%.

In the case of `CCOC(=O)C[C@@H]1C[C@@H](C(C)C)[C@H](CNC(=O)c2ccc(C#N)cc2)C=C1C`, the “activity, negative = inhibition” value was 0.154% [at 57.5 µM].

Regarding `CC[C@H]1CN(C(=O)NC(C)C)CC[C@H]1CC(=O)N(C)CCC#N`, the “activity, negative = inhibition” value was -12.7% [at 57.5 µM].

Take `Cc1ccc(C)c(-c2cc(C(=O)N3CCCC3c3nncn3C(C)C)[nH]n2)c1` (stereo not drawn): the “activity, negative = inhibition” value is 2.36%.

For the molecule `COCCNC(=O)[C@@H]1CCC[C@@H](NC(=O)C2CC2)CN(C)C(=O)C1`, the “activity, negative = inhibition” value is -4.15% [at 57.5 µM].

Take `Cc1noc2c(-c3cccc(O)c3)cc(-c3cccs3)nc12`: the “activity, negative = inhibition” value is 1.99% [at 57.5 µM].

Take `COCCNS(=O)(=O)c1cc(C(=O)O)cc(-c2ccc(OC)c(F)c2)c1`: the “activity, negative = inhibition” value was -0.8%.

For the molecule `Cc1noc2c(-c3cccnc3)cc(-c3cccs3)nc12`, the “activity, negative = inhibition” value was -1.29% [at 57.5 µM].

Consider `Cc1cnc(C(=O)N2CCCC(c3nc(-c4cccnc4)no3)CCNC(=O)CC2)cn1` (stereo not drawn), for which the “activity, negative = inhibition” value was -3.61%.

`NC(=O)CCNC(=O)C1=C[C@@H](NC(=O)c2cccs2)[C@@H](O)[C@H](O)C1`: the “activity, negative = inhibition” value is 10.8% [at 57.5 µM].

On to `CC(=O)N1CCN(c2cc(-c3noc([C@@H]4CCCN4Cc4ccccc4C)n3)ccn2)CC1`, for which the “activity, negative = inhibition” value was -0.621%.

`CC1(C)CN(C(=O)c2ccccc2Oc2ccccc2)CC1(C)O` (stereo not drawn): the “activity, negative = inhibition” value is 1.27%.

For the molecule `O=C(c1cccnc1)N1CC[C@H](c2nnc(Cc3ccccc3)o2)C1`, the “activity, negative = inhibition” value was -2.68% [at 57.5 µM].

On to `Cc1nn2cc(CCNCC3(O)CNCCOC3)nc2s1` (stereo not drawn), for which the “activity, negative = inhibition” value was 2.59%.

For `CCCN1CC2(CCN(C(=O)c3ccc(C)nc3)CC2)CC1C(=O)O` (stereo not drawn), the “activity, negative = inhibition” value was -5.46%.

For `CC(C)NC(=O)N1CCN(C(=O)N2CCOCC2)[C@@H](C(=O)N[C@H](Cc2c[nH]c3ccccc23)C(N)=O)C1`, the “activity, negative = inhibition” value was -10.8%.

As to `Nc1n[nH]c(CNc2cc(-c3ccc(F)cc3)nc3ccnn23)n1`, the “activity, negative = inhibition” value was 8.01%.

As for `CC(C)C[C@@H]1N[C@H](C(=O)NCc2cccs2)Cc2c[nH]c3cccc1c23`, the “activity, negative = inhibition” value is -5.41% [at 57.5 µM].

Take `CSc1ncccc1C(=O)NC1CCCN(CCCc2ccccc2)C1` (stereo not drawn): the “activity, negative = inhibition” value is 9.24%.

For `Cn1c(CO[C@H]2CN(C(=O)c3cccnc3)C[C@H]2F)nc2ccccc21`, the “activity, negative = inhibition” value was 0.8% [at 57.5 µM].

For `C[S+](=O)([O-])Nc1cccc(-c2cc(-c3cccnc3)c3cncn3c2)c1`, the “activity, negative = inhibition” value is -17.6% [at 57.5 µM].
